Experimental data: PubChem BioAssay AID2462 (Broad Institute, 2010)
Hit rate of the full screen: of about 330,000 compounds, about 220 (0.067%) were called active. The sample holds actives, similar compounds and a random draw of the others, so the mix is not that of the screen. A number with no mark means an inactive call.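 The calls were made as follows: active = over half of replicate activation scores above 10%, or exactly half above 10 with the replicate mean above 10; inconclusive = replicate mean below 10 yet half the replicates above 10; inactive = over half of replicates below 10.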

Test: caspase 3/7 activation in MEF A1-2A-BIM cells, primary screen, A1 inhibitor project, cell-based, luminescence, HTS (AID 2462)
Conditions: Caspase-Glo 3/7 luminescence, 3 h, stronger effect = higher value, percent of clofoctol response, vehicle zero, concentration not given here

| SMILES | caspase activation |
| --- | --- |
| N#Cc1c(-c2ccc(F)cc2)cc(C2CC2)nc1SCC(=O)c1cccs1 | -0.105% |
| CC1=C(C(N)=O)C(c2sccc2C)n2nnnc2N1 (centres undefined) | -0.851% |
| CCOC(=O)c1cnc(-n2nc(C)cc2C)nc1NNc1cc(C)nc(-c2ccccc2)n1 | -0.244% |
| COc1ccccc1CNC(=O)CCCNS(=O)(=O)c1cccc2nsnc12 | 0.433% |
| Cn1c(C(=O)O)ccc1S(=O)(=O)N(Cc1ccccc1)Cc1ccccc1 | -0.442% |
| CN1CCN(CC(=O)C23CC4CC(CC(C4)C2)C3)CC1 | -0.618% |
| CC(NC(=S)Nc1ccccc1)C1COc2ccccc2O1 (centres undefined) | -0.247% |
| Cc1ccc(-n2c(SCC(=O)Nc3ncc(Cl)cc3Cl)nc3ccccc32)cc1 | 0.221% |
| N#CCSc1nc(-c2ccccc2)nc2ccc(F)cc12 | 1.31% |
| O=C(c1ccc(F)cc1)c1c[nH]c(C(=O)NCc2cccnc2)c1 | 0.0496% |
| CC(=O)C(C)n1cnc2scc(-c3ccc(C)cc3)c2c1=O (centres undefined) | 0.409% |
| CCCN(c1ccc(C)cc1)c1nc(=O)c2cccnc2s1 | 0.23% |
| O=C1c2ccccc2NC(c2ccccn2)N1NS(=O)(=O)c1ccccc1 (centres undefined) | 1.93% |
| COc1ccc(C(=O)NCCSc2ccccc2C)cc1 | -1.26% |
| CC(C)(O)C#Cc1ncc(C(F)(F)F)cc1Cl | 0.0403% |
| CC(=O)N(CN1C(=O)C2C3C=CC(C3)C2C1=O)c1cccc(Cl)c1 (centres undefined) | 0.192% |
| CCC1C(=O)NCCN1C(=O)c1ccc2nc(Cc3ccc(OC)cc3)oc2c1 (centres undefined) | -0.419% |
| Cc1ccc(S(=O)(=O)N(CC(O)CN2C(=O)NC(C)(C)C2=O)c2cccc([N+](=O)[O-])c2)cc1 (centres undefined) | 0.0755% |
| CCOC(=O)/C(=C\c1ccc([N+](=O)[O-])cc1)C(=O)c1cc(C(C)=O)c(Nc2ccccc2)s1 | 46.4% (active) |
| Cc1cc(OCCN2CCCC2)cc(C(C)C)c1 | 0.0914% |
| C#CCOCCOCCOCCNc1nc(N2CCN(C(=O)[C@H](CCCN=C(N)N)n3cc(C(N)[C@@H](C)CC)nn3)CC2)nc(N2CCN(C(=O)[C@H](CO)n3cc([C@@H](N)C(C)C)nn3)CC2)n1 (some centres undefined) | 0.85% |
| COc1ccc(C2C(C#N)=C(N)Oc3cc(N)ccc32)cc1OC (centres undefined) | 0.292% |
| Cc1cc(-n2cnc(-c3cn(C)nc3C)n2)no1 | 0.762% |

| SMILES | caspase activation |
| --- | --- |
| COc1ccc(CCNC(=O)CN(C)S(=O)(=O)c2ccc3nc(C)sc3c2)cc1OC | -2.31% |
| CCS(=O)(=O)c1cc([N+](=O)[O-])c(Sc2ccccc2N)s1 | 1.52% |
| CCOc1ccc(NC(=O)CC2C(=O)N(c3ccccc3)C(=O)N2CCOC)cc1 (centres undefined) | 0.358% |
| Cc1ccc(NC(=O)/C(=C/c2ccc([N+](=O)[O-])cc2)NC(=O)c2ccccc2)cc1 | -0.427% |
| O=C(COc1ccc([N+](=O)[O-])cc1Cl)Nc1ccc2[nH]c(=O)[nH]c2c1 | -0.19% |
| CCC1=NN(C(=O)Cc2ccc([N+](=O)[O-])cc2)C(O)(c2ccc(Br)cc2)C1 (centres undefined) | 1.08% |
| Cn1c(CCCOc2ccc(Cl)cc2Cl)n[nH]c1=S | -0.629% |
| COc1ccc(N2CCN(C(=O)CCSCc3ccccc3F)CC2)cc1 | -0.325% |
| CC(C)n1cnc2c(NCc3ccccc3)cc(N[C@@H](CO)Cc3ccccc3)cc21 | -2.12% |
| COc1cc(SC#N)ccc1N=Cc1c(C)[nH]n(-c2ccc(C)cc2)c1=O | 11.1% (active) |
| COc1ccc(CCNc2cc(N3CCN(C(=O)c4ccccc4OC)CC3)ccc2[N+](=O)[O-])cc1OC | -0.378% |
| Nc1nc(Br)c2ccccc2c1-c1ccc(F)cc1 | -0.0976% |
| O=S(=O)(c1ccccc1)N(Cc1cccc(F)c1)c1ccccc1 | 0.447% |
| CCCCCn1c(=O)c(C(=O)OCC)c(Cl)c2ccccc21 | 0.0442% |
| Cc1ccc2cc3cc(C(=O)N4CCCCCC4)oc3nc2c1 | 0.083% |
| C/C(=C/C(=O)N1CCN(C)CC1)C(=O)O | 0.653% |
| CN(Cc1c(F)cccc1Cl)C(=O)CNC(=O)c1ccc2c(c1)OCO2 | -0.444% |
| Cc1ccc(C(=O)Nc2nnc(C3=COCCO3)o2)cc1C | 44.6% (active) |
| COc1ccc2c(c1)CCNC2Cc1ccc(OC)c(O)c1 (centres undefined) | 2.35% |
| CCOc1ccccc1-n1c(SCC(=O)NCc2ccco2)nnc1-c1ccncc1 | -0.681% |
| NC1=NC(=O)C(Cc2cccc(Cl)c2)S1 (centres undefined) | -0.108% |
| CC12CCC(C(=O)N(NC(=O)c3ccccc3O)C1=O)C2(C)C (centres undefined) | 1.44% |
| Cc1ccc(-n2[nH]c(C)c(/C=N/NC(=O)c3cccc([N+](=O)[O-])c3)c2=O)cc1C | -4.49% |

| SMILES | caspase activation |
| --- | --- |
| CCC(C)(C)c1ccc(OCC(=O)N(C)C)c(C(C)(C)CC)c1 | -0.559% |
| COCCn1c(N)c(NCc2ccccc2)c(=O)[nH]c1=O | -0.132% |
| COc1ccc(C2CC(=O)C=C(NCC3CCCO3)C2)cc1 (centres undefined) | 1.09% |
| Cc1ccc(CNC(=O)CCS(=O)(=O)c2ccc3c(c2)CC(C)N3C(=O)C2CC2)o1 (centres undefined) | 3.53% |
| Cc1cc(NC(=O)CSc2nc3cc(Cl)ccc3c(=O)n2Cc2ccco2)no1 | 29.5% (active) |
| CCCc1cc(C(=O)Nc2ccc(Cl)cn2)cs1 | -8.84% |
| Cc1cc(C(C)(C)C)cc(S(=O)(=O)Nc2ccc(C(=O)O)cc2)c1C | -0.667% |
| CC(=O)c1ccccc1NC(=O)C1CC(=O)N(c2ccc3c(c2)OCCO3)C1 (centres undefined) | 0.41% |
| CCOc1ccccc1NC(=O)NC1CCCCCCC1 | -0.841% |
| O=C(CN(Cc1ccccc1)C(=O)CCC(=O)Nc1ccccn1)NCCc1ccccc1 | -0.282% |
| COc1ccc(OCC(=O)NN2Cc3ccccc3C2=N)cc1 | 1.26% |
| COc1ccc(C[C@H]2CN3C(=NC[C@H]3C)N2CCNC(=O)CCC2CCCCC2)cc1 | 0.277% |
| CN(C)c1ccc(Nc2c3c4c(cccc4n(C)c2=O)C(=O)c2ccccc2-3)cc1 | -0.124% |
| CCc1ccc(/C=N/NC(=O)c2ccc(OC3CCCC3)cc2)s1 | -0.334% |
| NC(=O)COC(=O)c1cc(S(=O)(=O)N2CCN(c3ccccc3)CC2)ccc1Cl | 0.691% |
| O=C(O)c1ccn(COc2ccc(Br)cc2)n1 | -1.22% |
| Cc1c(C(=O)NNC(=O)c2ccncc2)oc2ccccc12 | -1.06% |
| CCOC(=O)c1c(-c2cccc(N)c2)cn2ccccc12 | 0.104% |
| CN(C)C(=O)Cn1c(=O)n(S(=O)(=O)c2ccccc2)c2ccccc21 | -0.645% |
| COc1ccc(NC(=O)/C(Cl)=C(/Cl)S(=O)Cc2ccc(C)cc2)cn1 (centres undefined) | 7.8% (active) |
| CC(C)CC(=O)c1c[nH]c(C(=O)NCc2ccccc2)c1 | 6.29% (active) |
| OCCC1CN(Cc2cnc(-c3ccccc3)s2)CCN1CCc1ccccc1 (centres undefined) | 0.493% |
| CN(c1ccc2nc3ccccc3c(=O)n2n1)C1CCCCC1 | 0.636% |

| SMILES | caspase activation |
| --- | --- |
| COCCCNC(=O)C1CCN(c2ccc(N3CCOCC3)nn2)CC1 | 0.283% |
| O=C(NNS(=O)(=O)c1c(F)cc(F)c(Cl)c1F)C12CC3CC(CC(C3)C1)C2 | 0.494% |
| O=C(NCc1ccccc1)C1CCCN(c2nc3ccsc3c(=O)s2)C1 (centres undefined) | -0.382% |
| CC(C)N(C(=O)CN1CCN(S(=O)(=O)c2ccc(Br)s2)CC1)C(C)C | 1.33% |
| COc1ccc(S(=O)(=O)N(C)C[C@H]2Oc3ccc(NS(=O)(=O)c4cccs4)cc3CC(=O)N([C@H](C)CO)C[C@H]2C)cc1 | -0.719% |
| CC1CCCN(C(C(=O)Nc2ccc(C(C)C)cc2)c2ccc3c(c2)OCO3)C1 (centres undefined) | -0.471% |
| COc1cc(-c2nnc(NC(=O)C3=COCCO3)o2)cc(OC)c1OC | 0.457% |
| COc1ccc(C(=O)NCc2ccc(Cl)cc2)cc1S(=O)(=O)N1CCCC1 | -0.377% |
| O=C(C1CCCO1)N1CCN(C(=S)NC2CC2)CC1 (centres undefined) | -0.789% |
| C=CCC1(C#N)C(=S)NC(C)=C(C(=O)OCC)C1c1ccccc1 (centres undefined) | 0.0109% |
| CCOC(=O)CC1COCCN1C(=O)c1cc(COc2ccc(F)c(F)c2)on1 (centres undefined) | -0.113% |
| COC(=O)c1ccc(/C=C/c2c(-c3ccc(OC)cc3)sc3ccccc23)cc1 | 0.0613% |
| O=c1cc(CN2CCN(c3cccc(Cl)c3)CC2)c2cc3c(cc2o1)CCCC3 | 0.443% |
| O=c1c2ccccc2ccc2ccc(P(=O)(O)O)cc12 | 0.843% |
| O=C(CCc1n[nH]c(=O)[nH]c1=O)N/N=C/c1ccc(Br)o1 | -0.493% |
| COc1ccc(CNC(=O)c2ccc(NS(=O)(=O)c3ccc4[nH]c(=O)[nH]c4c3)cc2)cc1OC | -0.468% |
| Cc1c2cn[nH]c(=O)c2c(C)n1Cc1ccc(F)cc1 | -0.558% |
| COC(=O)CNC(=O)c1ccc2c(c1)S(=O)(=O)c1ccccc1C2=O | -0.413% |
| Cc1cc(NC(=O)CSc2nnc(-c3ccco3)n2N)no1 | -0.817% |
| CCOC(=O)CSC1=N/C(=C/c2ccc(-n3cncn3)cc2)C(=O)N1C(C)=O | 8.99% (active) |
